# HepG2 tox: HepG2 cytotoxicity, counter-screen for TGF-b inhibitors; Potency, µM (top dose mostly 46.1 µM), for inactives: at the highest dose activity change, negative = cytotoxicity, actives largely listed as cytotoxic; HepG2 CAGA-GFP viability, ATP luminescence, 18 h; hit rate 0.76% among 410,000
#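 CellTiter-Glo luminescence gave cytotoxicity after 18 hours at 37 degrees C. The cells were HepG2 CAGA-GFP in 1% FBS DMEM, stimulated with 500 pg/mL TGF-beta after compound addition. %Activity was normalised to no-cell wells (complete cell-killing) and DMSO (no toxicity), and curves were fitted and classified.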
# DT40 TDP1 no CPT: qHTS for Inhibitors of human tyrosyl-DNA phosphodiesterase 1 (TDP1): qHTS in cells in absence of CPT. DT40 Tdp1-/- hTDP1 cells, no CPT, ATP luminescence, 48 h. Potency, µM (doses to about 46.2 µM), inactives show at the highest dose activity change, negative = growth inhibition, usual class: inhibitors. hit rate 15% among 420,000. AID 686978, 2013; also: % is scaled to controls: 0 for no effect and ±100 for the full control effect; nearly all actives have a fitted effect of over 55% in size
#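 A cellular qHTS used chicken DT40 cells lacking endogenous Tdp1 but carrying stably transfected human TDP1. Compounds were applied without camptothecin, and cell growth kinetics were judged by ATP-dependent luminescence after ≥48 hr.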
# TGFb inhibitor: inhibitors of TGF-b signaling; HepG2 CAGA-GFP TGF-b/SMAD3 reporter, GFP fluorescence, 18 h; TGF-beta stimulated, 500 pg/mL final; Potency, µM (titrated, usually from 46.1 µM), inactives show at the highest dose activity, negative = inhibition, usual class: inhibitors; hit rate 1.2% among 410,000; AID 588855; also: % is scaled to controls: 0 for no effect and ±100 for the full control effect; nearly all actives have a fitted effect of over 65% in size
#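 HEPG2 CAGA-GFP, 1000 cells/well; 2 h settle, 37 C; cpd via pin tool; TGF-b 500 pg/mL final; 18 h, 37 C; GFP imaging ex488/em500-530; %Activity normalised to -TGF-b and +DMSO controls; CRC fit, curve class.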
# HT1080NT lethal: kills 2HG-producing HT-1080-NT fibrosarcoma cells; HT-1080-NT fibrosarcoma viability, CellTiter-Glo ATP luminescence, 48 h; Potency, µM (titrated, usually from 46.1 µM), for inactives: at the highest dose activity, negative = less viability, actives largely listed as cytotoxic; hit rate 1.6% among 360,000; AID 686970;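 also: NT is the 2HG producing partner of a matched IDH1 knockdown line; 0% = DMSO-treated cells and -100% = media-only wells without cells; nearly all actives have a fitted effect of over 55% in size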
#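 Toxicity toward the 2HG-producing NT line was scored as %Activity, normalised to DMSO and no-cell wells, from CellTiter-Glo luminescence after 48 hours' treatment.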
# HT1080 IDH1KD tx: kills HT-1080 cells with IDH1 knockdown; hit rate 2% among 360,000; AID 686971; HT-1080 IDH1 knockdown viability, ATP luminescence, 48 h; Potency, µM (titrated, usually from 46.1 µM), inactives show top-dose activity, negative = toxicity, hits mostly cytotoxic;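 also: 0% = DMSO wells and -100% = cell-free medium wells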
#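 Using the IDH1-knockdown HT-1080 line run in the same batch and compound series as the NT line, viability after 48 h at 37 °C was determined by CellTiter-Glo luminescence and expressed as % activity.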
# DT40 TDP1 CPT: growth inhibition of DT40 Tdp1-/-;hTDP1 cells with camptothecin (screen for TDP1 inhibitors); chicken DT40 Tdp1-/-;hTDP1 cells + 20 nM CPT, ATP luminescence, 48 h; Potency, µM (top dose mostly 46.2 µM), for inactives: at the top dose activity change, negative = growth inhibition, hits mostly inhibitors; hit rate 12% among 420,000; also: % is scaled to controls: 0 for no effect and ±100 for the full control effect; nearly all actives have a fitted effect of over 55% in size
#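 Cell growth measured by CellTiter-Glo luminescence after a minimum 48 h, 37 C compound exposure with 20 nM CPT in Tdp1-knockout DT40 cells stably expressing hTDP1, seeded 400/well; qHTS titration format.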
# * hit, by the source's call; ? = inconclusive; nt = no result given. This is a sample that favours compounds with a hit; in the whole collection about 17% have one here. Calls follow the shape of the dose curve; as a rule, active = well fitted curve in the direction sought with a large enough effect; inconclusive = small, poorly fitted or top-dose-only effect, or another doubt; inactive = no such curve, though single readings can be large; an effect the other way counts as inactive or inconclusive. Potency is read from the fitted curve at half-maximal effect.
SMILES,HepG2 tox,DT40 TDP1 no CPT,TGFb inhibitor,HT1080NT lethal,HT1080 IDH1KD tx,DT40 TDP1 CPT
O=C(O)C1CCCN1c1nc(-c2ccc(Cl)c(Cl)c2)cc(C(F)(F)F)n1 (centres undefined),-13.9%,20.6µM*,?,-18.3%,-2.8%,14.6µM*
COc1cc(OC)cc(C(=O)N[C@H](C(=O)NC2CCCc3ccccc32)C(C)C)c1 (some centres undefined),5.3%,16.4µM*,0.3%,-0.5%,-3.7%,?
COCCn1c(=O)cnc2cnc(N3CCN(C)CC3)nc21,nt,-22.0%,nt,nt,nt,23.1µM*
COc1ccc(CN2C(=O)NC3(CCCC3)C2=O)cc1F,4.0%,24.5%,7.5%,24.5%,22.9%,23.1%
CC1=C(C(=O)OCc2ccccc2)C(c2cccc(F)c2)NC(=O)N1 (centres undefined),-22.7%,-22.2%,-29.5%,-15.6%,-6.9%,-12.1%
Cc1ccc(C)c(NC(=O)c2cc(S(=O)(=O)N3CCCCCC3)ccc2F)c1,-15.5%,?,?,nt,nt,16.4µM*
CCS(=O)(=O)c1ncc(Cl)c(C(=O)Nc2c(C(=O)c3ccc(C)cc3)oc3ccccc23)n1,-11.4%,1.64µM*,-20.6%,nt,nt,1.64µM*
CCOc1ccc(S(=O)(=O)c2c(C(=O)c3ccc(C)cc3)cnc3cc4c(cc23)OCCO4)cc1,-5.8%,-26.4%,2.8%,-1.5%,10.1%,-27.8%
CC(C)CNc1oc(-c2ccc(F)cc2)nc1C#N,-13.9%,-29.4%,-6.0%,1.1%,-2.6%,-28.3%
CC(C)(C)c1ccc(OCC(=O)Nc2cccc(S(=O)(=O)NC3=NCCCCC3)c2)cc1,-35.9%,-60.2%,-25.7%,-5.9%,-15.1%,?
CNC(=O)N(O)C1N(/N=C/c2ccc(C)cc2)C(=S)SC1(C)C (centres undefined),-7.4%,-1.6%,-12.4%,2.5%,-8.9%,-16.8%
COc1ccc(CCN2C(=O)c3[nH]nc(-c4ccccc4O)c3C2c2cccc(Cl)c2)cc1 (centres undefined),-92.1%,20.6µM*,?,23.1µM*,11.6µM*,23.1µM*
COc1ccc(OC)c(/C=C/C(=O)N(C)CC(=O)Nc2cc(C)ccc2C)c1,22.5%,?,-17.2%,6.8%,9.3%,-16.4%
COc1c(O)ccc(/C=N\NC(=O)c2ccc3c(c2)OCO3)c1[N+](=O)[O-],-11.0%,-9.2%,0.2%,-1.2%,-1.4%,6.1%
CN(C)S(=O)(=O)c1cccc(NC(=O)Cn2cnc3ccccc3c2=O)c1,3.7%,0.4%,1.8%,7.7%,11.8%,2.3%
CC1CC(C)CN(C(=O)CSc2nnc(-c3ccc(Cl)cc3)o2)C1 (centres undefined),-20.9%,18.4µM*,7.0%,5.3%,-5.6%,?
COc1ccc(CCNC(=O)c2ccc3c(c2)CCN3S(=O)(=O)c2ccc(C)cc2)cc1,-9.6%,10.3µM*,-23.9%,nt,nt,?
CN(C)c1ncc2nc(CCc3ccccc3)c(=O)n(Cc3ccc(F)cc3)c2n1,nt,-27.1%,nt,nt,nt,1.5%
COc1ccc(C)cc1NC(c1nnc(-c2ccccc2)o1)c1ccc(F)cc1Cl (centres undefined),-26.5%,?,?,nt,nt,?
Cc1ccc(Cn2nnc3c(=O)[nH]c(C4CCN(S(=O)(=O)c5ccc(F)cc5)CC4)nc32)cc1,1.5%,-23.2%,-4.6%,-21.8%,?,-29.1%
Cc1ccc(CS(=O)Cc2ccc(C(=O)N3CCN(c4ccccc4)CC3)o2)cc1 (centres undefined),-14.0%,?,-24.6%,-5.4%,-2.2%,20.6µM*
Cc1ccc(-c2n[nH]c(=S)n2C)cc1,-32.3%,16.4µM*,-1.4%,-1.2%,-5.4%,25.9µM*
CCOC(=O)C1=C(C)NC2=C(C(=O)CC(c3cccs3)C2)C1c1cccs1 (centres undefined),-11.9%,?,?,?,14.6µM*,?
Nc1nc(SCC(=O)O)c2[nH]cnc2n1,-0.6%,6.5%,-1.2%,nt,nt,-1.1%
CCn1c(=O)n(CC)c2cc(N3CCCC3)c(NC(=O)c3ccc(C)c([N+](=O)[O-])c3)cc21,-6.0%,7.31µM*,3.8%,15.4%,0.0%,6.51µM*
SMILES,HepG2 tox,DT40 TDP1 no CPT,TGFb inhibitor,HT1080NT lethal,HT1080 IDH1KD tx,DT40 TDP1 CPT
COc1ccc(OC)c(NC(=O)CN2CCc3ccccc3C2)c1,-12.6%,?,-6.0%,-11.1%,-9.5%,?
Cn1cccc1C(C#N)c1ncc(C(F)(F)F)cc1Cl (centres undefined),-22.9%,7.31µM*,-29.7%,7.8%,-1.0%,?
CN(CC(=O)Nc1ccc(Cl)cc1)C1=NS(=O)(=O)c2ccccc21,18.6%,8.1%,-3.0%,3.3%,0.8%,0.1%
Cc1ccc2oc3c(c(=O)c2c1)C(c1cccc(O)c1)N(Cc1ccccc1Cl)C3=O (centres undefined),-15.1%,18.4µM*,4.9%,nt,nt,?
CN(C)c1ccc(CC(=O)N2CCCC(c3cc(C(=O)Nc4ccc5c(c4)OCO5)no3)C2)cc1 (centres undefined),-17.3%,13µM*,-9.5%,-18.3%,?,16.4µM*
CCCCc1ccc(NC(=O)C2(C)Cc3ccccc3C(=O)O2)cc1 (centres undefined),-6.3%,?,0.0%,nt,nt,?
CCCC(=O)Nc1ccc2c(c1)c1ccccc1n2CC,-14.8%,?,3.8%,-20.6%,-27.7%,?
CC1NC(C(=O)O)Cc2c1[nH]c1ccccc21 (centres undefined),nt,-17.4%,nt,nt,nt,-6.4%
Cc1ccc(O)c(C(=O)c2cc(C#N)c(=O)n(CC3CCCO3)c2)c1 (centres undefined),-40.7%,20.6µM*,30.0%,-8.7%,-0.9%,14.6µM*
COCC1CCCN(C(=O)c2cc(COc3cccc4cccnc34)on2)C1 (centres undefined),-3.4%,-0.7%,-22.8%,8.8%,5.5%,-0.9%
O=C(COc1ccc(Cl)cc1)NCc1cn2cc(Cl)ccc2n1,-3.2%,-25.0%,-17.7%,-11.2%,-16.5%,-1.1%
CCCCCCC(O)(c1ccccc1)C(CN1CCOCC1)c1ccccc1 (centres undefined),-57.3%,23.1µM*,15.8µM*,-16.0%,0.5%,18.4µM*
CC(=O)Nc1ccc(NC(=O)c2nc(SCc3ccccc3F)ncc2Cl)cc1,-47.9%,-8.5%,0.2%,nt,nt,-22.4%
Cc1ccc(S(=O)(=O)/N=C(\Sc2ccccc2)c2ccccc2)cc1,-7.7%,6.51µM*,-8.8%,25.9%,-24.6%,5.8µM*
Cc1cccc(NC(=O)C(=O)NCC(c2cccnc2)N2CCN(Cc3ccccc3)CC2)c1 (centres undefined),-11.1%,16.4µM*,-22.1%,nt,nt,23.1µM*
